# Data reported in PMC6212790, “How bacterial xenogeneic silencer rok distinguishes foreign from self DNA in its resident genome”.
# Whole data set: some 33,000 sequences, median “e-score” near -0.038, cut for the highest 2% near 0.33. This is one part of a sample in which the highest values are shown more often than they occur.
# Molecular target: T1, GST-Rok-C97-191 (Bacillus subtilis subsp. subtilis str. …, UniProt O34857 97-191)
# T1 sequence: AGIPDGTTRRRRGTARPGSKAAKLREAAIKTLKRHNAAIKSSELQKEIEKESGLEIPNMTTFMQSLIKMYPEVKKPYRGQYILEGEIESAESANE
# Assay: protein binding microarray; Rok is a gene silencer of Bacillus subtilis; high values mean tight binding
# Settings: protein: recombinant; tags: GST (pTH5325, pDEST15-Magic modified); dsDNA, one strand shown
# Method in brief: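 Each has a 25-mer constant primer and a 35-mer variable part from a de Bruijn sequence of order 10, covering every non-palindromic 8-mer at least 32 times (palindromic 16). Preference for each 8-mer is given as a rank-based, unitless enrichment score (E-score). Its range runs from 0.5 (most favored) to −0.5 (most disfavored).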
row,Sequence,binding signal
1,CAGTATTA,0.188 E-score
2,ATTAGGAA,-0.056 E-score
3,GCTACTAA,0.229 E-score
4,GAGAACCC,-0.104 E-score
5,AACGTGGC,-0.0901 E-score
6,AGCTACGA,0.191 E-score
7,ATAGTATC,0.278 E-score
8,AATGATGC,0.103 E-score
9,CTATAGTC,0.122 E-score
10,ACCTCGAT,0.113 E-score
11,ATATCGTA,0.263 E-score
12,ATATAGAA,0.347 E-score
13,CTAAAGTC,0.0658 E-score
14,GAACAGTA,0.179 E-score
15,AATCTACT,0.43 E-score
16,CGTAGCCC,-0.128 E-score
17,GAAGCTAC,0.309 E-score
18,TGTATACA,0.37 E-score
19,ACATCAAA,0.02 E-score
20,CTGAAGGA,-0.156 E-score
21,TACTTATA,0.331 E-score
22,AACTACAA,0.348 E-score
23,ATAAATAC,0.287 E-score
24,AATTCACG,0.127 E-score
25,ATTAGTTG,0.118 E-score

row,Sequence,binding signal
1,AGCAATTA,0.303 E-score
2,ATCTACTG,0.423 E-score
3,AAGCGGGG,-0.141 E-score
4,CAAATGGC,0.0931 E-score
5,TGCTAGAA,0.364 E-score
6,TAGGGGGA,-0.143 E-score
7,GAATTATA,0.24 E-score
8,GCAGGGGA,-0.184 E-score
9,CGAGTTTC,0.049 E-score
10,CTGGTCAA,0.00605 E-score
11,AGAAATAT,0.346 E-score
12,AACAACTA,0.266 E-score
13,ATCGCCGC,-0.0266 E-score
14,GCTCGTAA,0.0484 E-score
15,GCTAGGCA,-0.0675 E-score
16,CATTGATA,0.26 E-score
17,GGTAGCGA,0.0646 E-score
18,GTCTATAA,0.0588 E-score
19,CTACTACA,0.366 E-score
20,AATGTAAA,0.329 E-score
21,CTTCGAAC,-0.152 E-score
22,ATATTCTA,0.408 E-score
23,GCAACTAC,0.239 E-score
24,ATGTACTC,0.178 E-score
25,CTACCTAC,0.376 E-score

row,Sequence,binding signal
1,GCAGATTA,0.028 E-score
2,ACGTACGG,0.0152 E-score
3,CAGAACTA,0.309 E-score
4,CAAATATC,0.231 E-score
5,GTACTTAA,0.314 E-score
6,CCGTAGAA,0.289 E-score
7,AAACTATT,0.448 E-score
8,CTAATTTC,0.272 E-score
9,ATAGATAG,0.267 E-score
10,GGTTTCTA,0.353 E-score
11,CGTAGAAG,0.0648 E-score
12,AATAAAAA,0.295 E-score
13,CTAATTAA,0.275 E-score
14,AGTGTACA,0.141 E-score
15,ATCTACTA,0.456 E-score
16,GTAGCTGA,0.279 E-score
17,CAAGGATG,-0.044 E-score
18,CCAAACGG,-0.0693 E-score
19,GAATTCAC,0.074 E-score
20,CTACTACC,0.363 E-score
21,CCTCTTCA,-0.193 E-score
22,AGTAATAT,0.386 E-score
23,GTAGAAAC,0.435 E-score
24,GAAACTAC,0.46 E-score
25,AGCTCTTA,0.106 E-score

row,Sequence,binding signal
1,CTTCTATC,0.241 E-score
2,CAATACCG,0.121 E-score
3,CTTAGCGC,0.0409 E-score
4,CTGTCTCA,-0.118 E-score
5,CCCGCTAC,-0.0971 E-score
6,ACTACGAT,0.362 E-score
7,CATTCTAC,0.384 E-score
8,GCTATCGA,0.102 E-score
9,ATCAACTG,0.0687 E-score
10,CAGCAAGA,0.159 E-score
11,CAGTGTAC,0.0867 E-score
12,GCACTACC,0.0373 E-score
13,TAGTTTAA,0.345 E-score
14,ACTCTACA,0.108 E-score
15,ATCAACCA,-0.0125 E-score
16,GTAGATAA,0.397 E-score
17,AGTCTGGG,-7.1e-05 E-score
18,ACTAACTG,0.16 E-score
19,TACTGTAA,0.323 E-score
20,CCCATATC,-0.0677 E-score
21,TCGACTAA,0.0796 E-score
22,AAATTTGT,0.33 E-score
23,ATACCTAT,0.323 E-score
24,GCAAACTA,0.385 E-score
25,GACAAATA,0.111 E-score

row,Sequence,binding signal
1,ACTAGAAT,0.349 E-score
2,AGGGCACA,-0.171 E-score
3,AATATCGT,0.204 E-score
4,AAATACTC,0.205 E-score
5,CTTATTCC,0.00112 E-score
6,GCGATATA,0.282 E-score
7,TATCTAGA,0.159 E-score
8,ACAACCGG,-0.0576 E-score
9,ATTTACTC,0.234 E-score
10,CGCTTTGA,-0.0415 E-score
11,GTACCCAA,-0.0765 E-score
12,CAGGCGAC,-0.00727 E-score
13,CATATCTC,0.0436 E-score
14,AATGATCA,0.156 E-score
15,ATCTAGGC,0.0159 E-score
16,GGAGTAAA,0.000261 E-score
17,ACCATATG,0.229 E-score
18,ACCTGTGC,-0.159 E-score
19,CGTCTGAA,-0.0845 E-score
20,CTCTTTAC,0.0967 E-score
21,CTATACTC,0.173 E-score
22,CCTCTTAA,-0.103 E-score
23,TATAGATA,0.368 E-score
24,GAGTAGTA,0.305 E-score
25,GGAATATA,0.377 E-score

row,Sequence,binding signal
1,CAAGGTGA,-0.134 E-score
2,TTAAAAAA,-0.0566 E-score
3,AAAAACTT,-0.191 E-score
4,CTCTATGC,-0.0298 E-score
5,CCAAACTC,-0.0249 E-score
6,ACTATACA,0.302 E-score
7,AGCAGTAT,0.0236 E-score
8,CAACTACC,0.271 E-score
9,ATCTACAC,0.273 E-score
10,AATATAAA,0.361 E-score
11,CTAAAAAA,0.168 E-score
12,GCTCACTA,0.0154 E-score
13,AAAATACT,0.371 E-score
14,AAACTGGG,-0.197 E-score
15,GCAGTATA,0.224 E-score
16,GGATAGAA,0.195 E-score
17,ACCCGTTG,-0.159 E-score
18,GACAGACA,-0.102 E-score
19,ACTAGAAG,0.199 E-score
20,AGGTAAAT,0.247 E-score
21,AAGGCGAT,-0.0931 E-score
22,AACATATA,0.208 E-score
23,AATATTAC,0.284 E-score
24,CCGTACTC,0.0243 E-score
25,CGATAAGA,0.0724 E-score

row,Sequence,binding signal
1,ACTACTCT,0.19 E-score
2,ATTATTAA,0.199 E-score
3,GAATAGTA,0.325 E-score
4,GATAGACA,0.058 E-score
5,CCAGCGTC,-0.163 E-score
6,AAATTGAT,0.0406 E-score
7,AAAATTAT,0.239 E-score
8,TAAGGCAA,0.0603 E-score
9,AACTATTG,0.291 E-score
10,GTACTATA,0.436 E-score
11,TACTAGGA,0.115 E-score
12,CATTTACA,0.277 E-score
13,AATATGTC,0.135 E-score
14,AACCGATA,0.108 E-score
15,CAACTAGC,0.214 E-score
16,CCACTCTC,-0.129 E-score
17,CACTAATC,0.1 E-score
18,GTCTACAA,-0.0759 E-score
19,CGTTTACC,-0.0458 E-score
20,GAGAAATC,0.0248 E-score
21,GGATACTA,0.167 E-score
22,AATTGCTA,0.328 E-score
